Among the test systems are HCT-15 colon; HT29 colon; SNB-19 CNS; U251 CNS; PC-3 prostate; SK-MEL-5 melanoma; UACC-62 melanoma; LOX IMVI melanoma; SK-MEL-28 melanoma; SK-MEL-2 melanoma; EKVX NSCLC; SN12C renal; UO-31 renal; TK-10 renal; ACHN renal; CAKI-1 renal; A498 renal; MOLT-4 leukemia; CCRF-CEM leukemia.
Holding throughout (experiment): NCI-60 one-dose screen, 48 h (100 = growth as untreated, 0 = no growth, -100 = all killed)
Holding throughout (conditions): 10 µM unless noted

SMILES strings stand for the structures. About 83,000 compounds went through this panel and 20% of them were active in at least one assay; those are over-represented in the sample as a whole.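 96-well plates, one dose, 48 hours. Percent growth reported; active if below 10.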 Unmarked numbers belong to inactive results. Calls of active or inactive are those of the source.

For `COc1ccc(-c2cc(-c3ccccc3)nc(SCCCC(=O)NO)n2)cc1OC`, the growth in the assay on HCT-15 colon is 16.5%; with HT29 colon, 15.1%; with SNB-19 CNS, 20%; in the assay with U251 CNS, 1.87% (active); with PC-3 prostate it was 13%; in the assay on SK-MEL-5 melanoma, -69.8% (active). The growth is -22.3% (active) with UACC-62 melanoma; -61.6% (active) with LOX IMVI melanoma; 21.5% in the assay with SK-MEL-28 melanoma; -1.51% (active) with SK-MEL-2 melanoma; 8.24% (active) in the assay with EKVX NSCLC; 13.8% with SN12C renal. For the same compound, the growth in the assay with UO-31 renal was -39.6% (active); in the assay with TK-10 renal, 4.89% (active); with ACHN renal, -0.775% (active); in the assay with CAKI-1 renal, -37.9% (active); with A498 renal it was -24.9% (active); in the assay on MOLT-4 leukemia, 2.96% (active).

Consider `CC(=O)Oc1csc(N(C(C)=O)c2cc(C(=O)O)cc(C(=O)O)c2)n1`, for which the growth in the assay with HCT-15 colon is 92.8%; with HT29 colon, 104%; in the assay on SNB-19 CNS, 97.2%; in the assay on U251 CNS, 88.5%; in the assay on PC-3 prostate, -100% (active); in the assay with SK-MEL-5 melanoma, 94%. For the same compound, the growth in the assay on UACC-62 melanoma is 94.2%; with LOX IMVI melanoma, 90.2%; in the assay on SK-MEL-28 melanoma it was 106%; in the assay on SK-MEL-2 melanoma, 106%; in the assay with EKVX NSCLC, 76.2%; in the assay on SN12C renal, 98.8%. In addition, the growth is 92.7% in the assay with UO-31 renal; 105% in the assay on TK-10 renal; 104% in the assay on ACHN renal; 101% in the assay on CAKI-1 renal; 70.5% with A498 renal; 1.74% (active) in the assay with CCRF-CEM leukemia. In addition, the growth in the assay on MOLT-4 leukemia is 109%.

Consider `CC(C)(C)n1cc(-c2ccnc(NCCCNS(=O)(=O)c3ccc(Cl)cc3)c2)c(-c2cccc(O)c2)n1`, for which the growth is -65.3% (active) in the assay on HCT-15 colon; -49.3% (active) in the assay on HT29 colon; 24.6% in the assay on SNB-19 CNS; -43.7% (active) with U251 CNS; -0.444% (active) with PC-3 prostate; -87.8% (active) in the assay with SK-MEL-5 melanoma. Moreover, the growth in the assay on UACC-62 melanoma is -2.46% (active); in the assay with LOX IMVI melanoma, -88.4% (active); in the assay on SK-MEL-28 melanoma, -67.1% (active); with SK-MEL-2 melanoma it was -64% (active); with EKVX NSCLC, 20.5%; in the assay on SN12C renal, 18.1%. Besides, the growth with UO-31 renal is 11%; in the assay with TK-10 renal, 43.7%; with ACHN renal, 8.91% (active); in the assay on CAKI-1 renal, 19.2%; in the assay with A498 renal, -8.44% (active); with MOLT-4 leukemia it was -17.3% (active).

In the case of `c1ccc(Nc2nc(Nc3ccccc3)nc(Nc3ccccc3)n2)cc1`, the growth in the assay on HCT-15 colon is 82.9%; with HT29 colon, 75.3%; in the assay on SNB-19 CNS, 98.3%; in the assay with U251 CNS, 91.4%; with PC-3 prostate it was 79.7%; in the assay on SK-MEL-5 melanoma, 78%. Further, the growth was 83% in the assay on UACC-62 melanoma; 82.7% with LOX IMVI melanoma; 79% with SK-MEL-28 melanoma; 85.8% with SK-MEL-2 melanoma; 77.9% in the assay on EKVX NSCLC; 100% in the assay with SN12C renal. Also, the growth in the assay with UO-31 renal was 55.5%; in the assay on TK-10 renal it was 74.6%; with ACHN renal, 91.9%; in the assay with CAKI-1 renal it was 85%; in the assay with A498 renal it was 79%; in the assay on MOLT-4 leukemia, 65.7%.

As to `COc1ccc(S(=O)(=O)NCCCNc2nccc(-n3ccc4cccnc43)n2)cc1`, the growth in the assay with HCT-15 colon was 75.8%; in the assay on HT29 colon, 108%; in the assay with SNB-19 CNS, 89.1%; in the assay on U251 CNS it was 92.5%; with PC-3 prostate, 86.2%; with SK-MEL-5 melanoma it was 99.1%. The growth in the assay with UACC-62 melanoma was 88.3%; in the assay on LOX IMVI melanoma, 90.8%; with SK-MEL-28 melanoma it was 104%; in the assay with SK-MEL-2 melanoma it was 106%; in the assay with EKVX NSCLC it was 87.5%; with SN12C renal it was 90.9%. Also, the growth in the assay with UO-31 renal is 97.5%; in the assay on TK-10 renal, 105%; with ACHN renal, 94.6%; in the assay with CAKI-1 renal, 69.6%; in the assay on A498 renal, 87.5%; in the assay on CCRF-CEM leukemia it was 90%. For the same compound, the growth in the assay with MOLT-4 leukemia was 77.2%.

Take `CC(NNC(C)c1ccccc1)c1ccccc1` (stereo not drawn): the growth with HCT-15 colon is 105%; with HT29 colon, 95.2%; in the assay on SNB-19 CNS, 100%; in the assay on U251 CNS, 106%; in the assay with PC-3 prostate it was 94%; with SK-MEL-5 melanoma, 101%. Moreover, the growth is 110% in the assay on UACC-62 melanoma; 101% with LOX IMVI melanoma; 118% in the assay on SK-MEL-28 melanoma; 110% in the assay on SK-MEL-2 melanoma; 97.2% with EKVX NSCLC; 116% in the assay with SN12C renal. For the same compound, the growth with UO-31 renal is 93.1%; in the assay on TK-10 renal it was 105%; in the assay on ACHN renal it was 108%; in the assay on CAKI-1 renal, 89%; in the assay with A498 renal it was 97.9%; in the assay with CCRF-CEM leukemia it was 118%. For the same compound, the growth with MOLT-4 leukemia is 113%.

Take `O=S(=O)(NCCCNc1nccc(-n2ccc3cccnc32)n1)c1cccc(C(F)(F)F)c1`: the growth with HCT-15 colon is 103%; in the assay with HT29 colon, 111%; with SNB-19 CNS, 102%; in the assay with U251 CNS, 97.8%; in the assay with PC-3 prostate, 103%; in the assay on SK-MEL-5 melanoma, 106%. Further, the growth is 98.8% with UACC-62 melanoma; 99.9% in the assay with LOX IMVI melanoma; 106% with SK-MEL-28 melanoma; 107% in the assay on SK-MEL-2 melanoma; 101% in the assay on EKVX NSCLC; 108% with SN12C renal. For the same compound, the growth is 104% with UO-31 renal; 102% in the assay on TK-10 renal; 105% in the assay on ACHN renal; 94.6% with CAKI-1 renal; 112% in the assay with A498 renal; 102% in the assay on CCRF-CEM leukemia. The growth in the assay with MOLT-4 leukemia is 97.3%.

As to `CCCCCCCCCCCCCCCCCCNC(=O)[C@H]1CSC(c2cccs2)N1` (stereo partly drawn), the growth in the assay with HCT-15 colon is 42.5%; in the assay on HT29 colon, -35% (active); in the assay with SNB-19 CNS it was 27.8%; in the assay with U251 CNS, -83.8% (active); with PC-3 prostate, 38.5%; in the assay with SK-MEL-5 melanoma, -66.2% (active). The growth in the assay on UACC-62 melanoma was -92.1% (active); in the assay on LOX IMVI melanoma it was 14.2%; in the assay with SK-MEL-28 melanoma it was -89.7% (active); with SK-MEL-2 melanoma it was -86.7% (active); in the assay with EKVX NSCLC, 3.9% (active); in the assay with SN12C renal, -84.2% (active). The growth in the assay with UO-31 renal is 45.6%; with TK-10 renal, 29.9%; with ACHN renal it was 67.9%; in the assay on CAKI-1 renal, -0.0289% (active); in the assay with A498 renal it was 68.1%; in the assay with MOLT-4 leukemia, 3.87% (active).

Values taken from PubChem BioAssay (NCI).
